PrPC surface inh: cell surface PrPC inhibition, primary TR-FRET screen; P04156; TR-FRET read-out; inhibition, % at 13.8 µM; 370,000 tested, 0.43% active; in the data active means inhibition above about 24%; further: 0% = median of the test wells and 100% = reference compound wells
Y pestis TopoI: Y. pestis Topo-I inhibition via cleavage products. Y. pestis Topo-I cleavage product accumulation, plate reader. activity, % at 10 µM. 360,000 tested, 0.064% active. AID 504884; in the data active means activity above about 50%, passing the limit was not always enough
BJeLR viability: BJeLR cell viability loss | AID 1554 | BJeLR (HRASV12) viability, CellTiter-Glo ATP luminescence, 48 h | inhibition, % (concentration not given with the values) | 300,000 tested, 0.17% active; in the data active means inhibition above about 50%
CCHF vOTU inh: blocks the CCHF virus ovarian tumor domain protease; CCHFV vOTU protease, Pep-AMC fluorescence; inhibition, % at 11.5 µM; 370,000 tested, 0.55% active; in the data active means inhibition above about 30%; further: 0% = vehicle wells with enzyme and 100% = no enzyme wells
PrP UTR inh: suppresses PrP 5' UTR mRNA reporter expression; cell-based PrP 5' UTR mRNA reporter, plate reader; inhibition, % (test concentration not listed); 340,000 tested, 0.35% active; in the data active means inhibition above about 52%; further: 0 = median of the neutral control wells
PfHsp40 rescue: rescue of PfHsp40-mediated yeast toxicity; S. cerevisiae expressing PfHsp40, growth rescue, ATP luminescence; growth rescue, % at 12.5 µM; 340,000 tested, 0.68% active; in the data active means growth rescue above about 28%, passing the limit was not always enough;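 further: yeast W303a lacking pdr1 and pdr3 grown in galactose medium; growth measured after three days at 30 °C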
* hit, by the source's call; x = not tested or not shown. Hits are enriched below; roughly 2% of the tested compounds scored in any of these assays.

SMILES	PrPC surface inh	Y pestis TopoI	BJeLR viability	CCHF vOTU inh	PrP UTR inh	PfHsp40 rescue
CCCC1COC(Cn2cncn2)(c2ccc(Cl)cc2Cl)O1 (stereo not drawn)	4	-4	-8	18	-5	134*
C=CCC[C@@H](Cc1ccc(F)cc1)C(=O)OC[C@H](Cc1c[nH]c2ccccc12)NC(=O)[C@@H](CC=C)CC(=O)NCCO	-2	15	x	18	-14	33*
O=C1C(Cl)=C(N2CCN(c3ccccc3[N+](=O)[O-])CC2)C(=O)c2ccccc21	-49	-1	-3	85*	-9	-1
Cc1ccccc1Cn1cc(COC(=O)N(C)Cc2ccccc2)nn1	-3	x	x	-3	x	x
CCOc1cc(N2CCOCC2)c(OCC)cc1NC(=O)COC(=O)c1ccc([N+](=O)[O-])o1	-18	0	x	17	-23	82*
CCOc1ccccc1C(=O)N1CCN(c2cccc(Cl)c2)CC1	10	20	53*	2	53	0
COc1ccc2nc(N3C(=O)CNC3=S)sc2c1	3	-7	2	4	-56	32*
Cc1cc(C(=O)NNC(=S)NC(=O)/C=C/c2ccccc2Cl)n[nH]1	-4	-2	18	-13	-15	56*
CC(C)COc1ccc(-c2csc(N3CCC(C(N)=O)CC3)n2)cc1	2	x	x	x	x	x
COc1ccc(O)c(C(=O)CC(=O)c2ccc(F)cc2)c1	-4	-12	18	-38	11	230*
COc1ccc(C(C(=O)NC2CCCC2)N(C(=O)c2ccoc2C)c2ccc(C)cc2)cc1 (stereo not drawn)	3	7	6	7	-10	2
O=c1[nH]c(-c2ccccc2)nn1-c1ccc(Br)cc1Br	-3	2	-5	-8	-7	35*
O=C1c2ccccc2-n2c1nc1ccccc1c2=O	1	2	-4	2	-46	58*
CCCc1cc(C(=O)NNC(=S)NCC2CCCO2)cs1 (stereo not drawn)	-1	-1	3	-19	-13	69*
CC(=O)c1ccc(NC(=O)c2ccc3nc(-c4ccco4)c(-c4ccco4)nc3c2)cc1	x	-1	-5	x	-23	0
Cc1ccccc1NC(=O)CSc1nc(N)c(C#N)c(-c2cccs2)c1C#N	9	6	3	9	8	0
Fc1ccc2nc3[nH]c4ccccc4c3nc2c1	-11	1	1	7	-100	47*
COc1ccc(S(=O)(=O)Nc2ccccc2)cc1	2	-1	-3	-9	-20	-1
CCCNc1nc(C)cc(-c2cc(C(=O)Nc3ccccc3)on2)n1	2	-1	-4	0	-17	196*
CCOc1ccc(C(C)NC(=S)NCc2ccc(F)cc2)cc1 (stereo not drawn)	2	8	-9	-2	-16	5
COCCN1Cc2cc(C(=O)OC)c3c(c2C1=O)c1ccccc1n3S(=O)(=O)c1ccc(OC)cc1	4	x	x	-2	x	x
CCN(CC)C(=O)C1CC(=O)N(c2ccc(F)c(Cl)c2)C1 (stereo not drawn)	1	-2	-2	11	-19	40*
Cc1ccc(C(=O)C(C)OC(=O)C2CCN(c3ccc(C(F)(F)F)cn3)CC2)cc1 (stereo not drawn)	-7	55*	x	-4	-18	1
O=C(/C=C/c1ccc(O)cc1)c1ccccc1	8	-2	3	-6	-68	2
COc1ccc(N(C(=O)c2ccco2)C(C(=O)NC2CCCCC2)c2cccs2)cc1OC (stereo not drawn)	0	16	-5	6	-6	0
SMILES	PrPC surface inh	Y pestis TopoI	BJeLR viability	CCHF vOTU inh	PrP UTR inh	PfHsp40 rescue
CC(=O)Nc1ccc(S(=O)(=O)Nc2cccc3cccnc23)cc1	0	0	-1	0	-22	-1
CCOc1ccc(-n2c(SC/C=C/c3ccccc3)nnc2-c2cccs2)cc1	6	x	x	6	x	x
COc1ccc(/C(C)=N/NC(=O)Cc2cc(=O)[nH][nH]2)cc1OC	4	x	x	-3	x	x
COC(=O)c1cc(CNC(=O)c2ccccc2Cl)ccc1OC	-6	-3	-1	-4	2	47*
O=C(OCc1ccccc1)c1cn(-c2ccccc2)nc1-c1ccncc1	-3	32	3	-3	-9	104*
O=C(NC1CCCCN(Cc2cccc(Cl)c2)C1=O)c1cccc2nsnc12 (stereo not drawn)	7	x	x	3	x	x
O=[N+]([O-])CC(=Nc1ccc(Cl)cc1)N/N=C\c1oc(O)c2ccccc12	3	-4	-4	33*	-15	-3
COc1cc(NC(=O)COc2ccc(-n3ccnc3)cc2)cc(OC)c1	3	3	2	2	-24	2
CC(NC(=O)c1c(N)[nH]c(C(=O)c2ccc(Cl)cc2)c1-c1ccc(Br)cc1)c1cccc2ccccc12 (stereo not drawn)	-1	x	x	6	x	x
COc1ccc(N=Nc2n(C)c3ccccc3[n+]2C)cc1	x	x	52*	x	x	x
COCc1[nH]nc2c1C(c1ccc3c(c1)OCO3)N(c1ccc(OC)cc1)C2=O (stereo not drawn)	-3	x	x	-4	x	x
CCOC(=O)C1=CN(Cc2ccco2)S(=O)(=O)N(C)C1c1ccc(C(F)(F)F)cc1 (stereo not drawn)	-1	16	x	2	1	6
C=C1C(=O)C23CCC4C(C)(C(=O)OC)CCCC4(C)C2CCC1(O)C3 (stereo not drawn)	86*	13	x	2	-22	242*
CCCCCCCCN1C(=O)[C@@H](CC(=O)NCc2ccc(C)o2)C[C@@]2(C(=O)OC)C1=C[C@H](COCc1ccccc1)O[C@@H]2C	1	x	x	13	x	x
C=CCO[C@H]1CN(C(=O)OC)[C@@H]2C[C@H]1Oc1ccccc12	-7	x	x	-8	x	x
CCCn1nc(NS(=O)(=O)c2cccc3nonc23)c2cc3cc(C)ccc3nc21	3	-5	0	14	-8	-1
Cn1c(=O)[nH]c(=O)c2c1nc(N1CCNCC1)n2Cc1ccccc1Cl	-3	-5	-7	-5	-9	-1
COCC(=O)Nc1ccc2c(c1)C(=O)N(C)[C@@H]1CC[C@@H](CC(=O)OC)O[C@H]1CO2	-3	x	x	-4	x	x
Cc1cc(C)cc(C(=O)OCCCN(C)C2CN(Cc3cn(Cc4ccccc4C(F)(F)F)nn3)S(=O)(=O)C2)c1 (stereo not drawn)	6	x	x	17	x	x
CCc1c(C)c(C#N)c2nc3ccccc3n2c1Cl	x	x	129*	x	x	x
COc1cccc(N(C(=O)CCl)C(C(=O)NCCc2ccccc2)c2cccs2)c1 (stereo not drawn)	-12	13	72*	-12	-22	0
CCCNC(=O)c1ccc2c(=O)c(O)c(-c3ccc(OC)cc3)[nH]c2c1	x	-4	-5	x	-25	185*
COc1cc2c(c(OC)c1OC)-c1ccc(OC)c(=O)cc1C(NC(C)=O)CC2 (stereo not drawn)	2	-5	48	14	63*	-1
CCOc1cc(NCc2ccccc2)c2ncn(C(C)C)c2c1	-1	15	x	8	-33	7
